# Source: PubChem BioAssay
# Rows were chosen to be rich in hits. Some 4.7% of all compounds tested hit in one or more screens of this group.
# rCAG binder: binders of r(CAG) RNA repeats, primary screen, biochemical, fluorescence | 370,000 compounds, 1.3% hits | inhibition, % at 3 µM | r(CAG) RNA repeat, TO-PRO-1 dye displacement fluorescence;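 active means inhibition above the plate cutoff, the mean of all test compounds on that plate plus 3 SD, cut at about 35% in these data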;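 further: 0% = DMSO alone and 100% = 100 µM mitoxantrone as full dye displacement; higher means more dye released from RNA so lower well fluorescence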
# MPTP inh: mitochondrial permeability transition pore inhibitors, primary screen, biochemical, isolated mouse mitochondria, absorbance | Ca2+ swelling absorbance, 30 min | inhibition, % at 10 µM | 360,000 compounds, 1.4% hits | AID 602449, 2012;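 active means inhibition of 50% or more, scaled per plate between neutral and stimulator controls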;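 further: 0% = DMSO wells given calcium and 100% = 1 mM EGTA wells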
# proKLK7 act: proKLK7 zymogen activators, primary screen, biochemical, fluorescence intensity. activation, % at 7 µM. 370,000 compounds, 0.9% hits. Kallikrein-7 (Homo sapiens), P49862. AID 652039, 2013. purified proKLK7, EDANS-DABCYL substrate fluorescence; 100% is mature enzyme control, 0% vehicle;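 active means activation above the mean of all tested compounds plus 3 SD, computed per campaign excluding outliers beyond control limits, cut at about 13% in these data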
# ADAM10 inh: human ADAM10 inhibitors, primary screen, biochemical, QFRET, HTS | inhibition, % at 7 µM | Disintegrin and metalloproteinase domain-containing protein 10 (Homo sapiens), O14672 | recombinant ADAM10, EDANS/DABCYL FRET peptide cleavage, 3 h | 370,000 compounds, 0.62% hits;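 active means inhibition above a per-campaign cutoff equal to the mean of compounds falling between control-based bounds plus 3 SD, cut at about 20% in these data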;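 further: 0% = DMSO wells while the 100% control is not disclosed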
# Pemphigus Ab inh: inhibitors of pemphigus antibody binding to DSG3, primary screen, biochemical, bead-based, flow cytometry, scFv-GFP; DSG3-coupled beads, scFv-anti-DSG3-GFP binding; active compounds read low; Desmoglein-3 (Homo sapiens), P32926; binding (percent of control), % at 10 µM; 310,000 compounds, 0.48% hits;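 active means binding more than 3 SD below its plate's average and above zero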;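 further: hits lower antibody fragment binding to DSG3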
# ADAM17 inh: ADAM17 inhibitors, primary screen, biochemical, QFRET; Disintegrin and metalloproteinase domain-containing protein 17 (Homo sapiens), P78536; recombinant ADAM17, EDANS/DABCYL FRET peptide cleavage; inhibition, % at 6.95 µM; 370,000 compounds, 0.83% hits;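 active means inhibition above the mean of compounds lying between control limits plus 3 SD, set per campaign, cut at about 8.5% in these data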;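 further: 0% = DMSO-only wells as the low control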
# Target sequence (P78536 215-824 limits assumed): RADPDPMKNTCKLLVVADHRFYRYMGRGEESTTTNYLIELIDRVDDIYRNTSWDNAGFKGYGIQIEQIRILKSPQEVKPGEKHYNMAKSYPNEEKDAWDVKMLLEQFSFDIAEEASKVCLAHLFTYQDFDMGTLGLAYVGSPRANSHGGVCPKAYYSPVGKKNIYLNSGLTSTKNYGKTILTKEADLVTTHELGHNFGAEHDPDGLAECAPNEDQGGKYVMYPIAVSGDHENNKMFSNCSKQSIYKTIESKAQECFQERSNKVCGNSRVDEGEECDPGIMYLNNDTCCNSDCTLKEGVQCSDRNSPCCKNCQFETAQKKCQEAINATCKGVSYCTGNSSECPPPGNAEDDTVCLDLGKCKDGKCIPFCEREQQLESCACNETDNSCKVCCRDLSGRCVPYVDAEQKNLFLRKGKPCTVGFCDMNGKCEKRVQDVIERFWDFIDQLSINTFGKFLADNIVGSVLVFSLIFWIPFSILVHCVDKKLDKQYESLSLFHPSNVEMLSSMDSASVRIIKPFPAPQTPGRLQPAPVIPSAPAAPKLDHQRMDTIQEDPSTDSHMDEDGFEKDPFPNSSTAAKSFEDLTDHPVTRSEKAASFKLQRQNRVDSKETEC
# Rh123 counter: fluorescence retest of MPTP screen hits in isolated mitochondria, single concentration; shares compounds with MPTP inh; membrane potential, Rhodamine 123 fluorescence; inhibition, % at 10 µM; 5,000 compounds, 78% hits; in the data active means inhibition above about 22%;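 further: 0% = DMSO vehicle and 100% = positive control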
# MPTP swell DR: mitochondrial permeability transition pore inhibitors, dose response, biochemical, absorbance, uHTS hits. AID 651561, 2012. isolated mitochondria swelling. 780 compounds, 58% hits. IC50, µM. shares compounds with MPTP inh; in the data active means IC50 below about 20 µM
# MPTP cs DR: fluorescent counter-screen in isolated mitochondria, dose response, counter-screen for MPTP inhibitor project, biochemical, fluorescence, uHTS hits; shares compounds with MPTP inh; 780 compounds, 49% hits; isolated mitochondria counterscreen, fluorescence read-out; IC50, µM; in the data active means IC50 below about 80 µM
# An asterisk follows results filed as active; i = inactive; nt = no result shown.
SMILES,rCAG binder,MPTP inh,proKLK7 act,ADAM10 inh,Pemphigus Ab inh,ADAM17 inh,Rh123 counter,others
CCCCNC(=O)N1CCCC1C(=O)Nc1cccc(OC)c1 (centres undefined),5.4,nt,-0.2,-6.1,nt,0.5,nt,
S=C(Nc1ccc(Cl)cc1)NC1CCCCC1,2.9,81.8*,-1.2,-19.4,nt,-9.0,92.6*,
COC(=O)C1=C(C)N(Cc2ccccc2C(F)(F)F)C(=NCc2ccccc2)NC1CCc1ccccc1 (centres undefined),9.0,nt,0.2,7.2,nt,-3.3,nt,
COC(=O)c1ccc(NC(=O)NC2CCCCC2)cc1,-3.4,3.0,0.0,3.2,100.4,-0.1,nt,
CCn1c2ccccc2c2cc(CNCc3ccc(OC)cc3OC)ccc21,19.0,73.2*,1.2,-14.2,108.6,-4.1,37.1*,
Cc1cc(C)n2nc(SCc3nnc(SCCCCl)o3)nc2n1,-4.9,1.5,0.0,5.1,94.7,-3.2,nt,
CCOc1ccccc1NC(=O)Nc1ccc(Cl)cc1,4.0,90.2*,-1.0,15.8,100.4,5.1,89.6*,
Cc1cc(N=Nc2ccccc2C(=O)O)c(C)c(C)c1O,49.7*,55.9*,0.0,-1.1,102.2,-2.4,36.2*,
NS(=O)(=O)c1ccc(NC(=S)Nc2cc(Cl)c(Cl)cc2Cl)cc1,2.0,88.0*,0.0,13.2,108.2,-1.8,92.0*,
Cc1c(Cc2ccccc2)c(=O)n2c([nH]c3ccccc32)c1C#N,2.5,84.2*,-1.4,-61.1,103.9,-20.3,73.9*,
Fc1ccc(CCNC(=S)Nc2ccc(F)c(Cl)c2)cc1,1.5,102.6*,0.2,8.7,99.8,1.9,95.1*,
CCN(CC)CC#CCC(C)(c1ccccc1)c1ccccc1,-8.9,58.8*,-0.1,1.7,99.6,-3.4,6.3,MPTP swell DR=i;MPTP cs DR=28.2*
O=C(NNc1ccccc1[N+](=O)[O-])Nc1ccc(Cl)c(Cl)c1,9.6,101.7*,0.2,8.3,97.5,3.5,84.2*,
O=C(O)C(Cc1ccccc1)N1C(=O)C=CC1=O (centres undefined),-1.3,-3.2,-0.2,1.7,100.6,-2.9,nt,
O=C(CCNc1ccc(Cc2ccncc2)cc1)c1ccc([N+](=O)[O-])cc1,0.1,75.2*,-0.1,13.6,80.8,4.0,67.9*,
OCCN1CCN(CC/C=C2/c3ccccc3Sc3ccc(C(F)(F)F)cc32)CC1,-0.3,90.7*,-0.4,-3.6,107.0,-1.9,-12.7,
CC1CCN(C(=O)c2ncn3c2C(=O)NC[C@H]3C)CC1,-1.4,nt,-0.5,-9.3,nt,-4.4,nt,
O=S(=O)(c1ccccc1)N1CCC(O)(CSc2ccc(Cl)cc2)CC1,-1.6,98.0*,0.2,-7.4,nt,-1.5,84.4*,
CCN(CC)C(=O)CSc1nnc(-c2ccc(C(C)(C)C)cc2)n1-c1ccc(Cl)cc1,2.7,nt,0.3,8.7,nt,7.0,nt,
COC(=O)c1cc2c(c3c4ccccc4n(S(=O)(=O)c4ccc(OC)cc4)c13)C(=O)N(C)C2,11.3,nt,-0.1,-16.7,nt,-3.0,nt,
C[C@H]1CNCCN1c1ccc(N2CCS(=O)(=O)CC2)c(C#N)c1,3.9,nt,2.6,-31.5,nt,-10.0,nt,
CC(C)NC(=O)N(C)C[C@H]1Oc2ccc(NC(=O)C3CC3)cc2C(=O)N([C@H](C)CO)C[C@@H]1C,-0.5,-0.1,0.5,5.0,107.6,-2.8,nt,
CNNC(=S)Nc1cccc(C(F)(F)F)c1,1.0,3.4,0.0,6.2,108.3,4.0,nt,
CC1CN(S(=O)(=O)c2ccc(C(=O)Nc3nc(-c4cc5ccccc5o4)cs3)cc2)CC(C)O1 (centres undefined),4.5,88.0*,-3.1,-5.3,83.8,-1.9,19.0,MPTP swell DR=i;MPTP cs DR=<2.5*
Cc1ccc(Nc2nc3nonc3[nH]c2=O)cc1Cl,23.2,91.6*,0.8,2.5,104.0,1.1,99.3*,
SMILES,rCAG binder,MPTP inh,proKLK7 act,ADAM10 inh,Pemphigus Ab inh,ADAM17 inh,Rh123 counter,others
Cc1n[nH]c(C)c1CCCCOc1ccccc1[N+](=O)[O-],-1.8,85.3*,0.7,5.8,100.5,-2.4,74.0*,
Cc1ccc(NC(=O)c2ncn(CC(=O)N[C@H](CO)Cc3c[nH]c4ccccc34)n2)cc1C,3.4,-1.0,0.8,-6.9,97.6,-3.6,nt,
CCCc1c(NC(=O)Nc2ccc(F)cc2)cnn1-c1ccc(Cl)cc1,-3.8,87.6*,0.7,9.4,113.4,2.0,73.6*,
Cc1ccc(-c2cc(C(=O)NCc3ccc4c(c3)OCO4)[nH]n2)c(O)c1C,13.3,61.1*,0.4,9.7,101.7,4.8,71.5*,
O=C(c1cccc([N+](=O)[O-])c1)n1nc(-c2ccccc2)nc1NCc1ccccc1,-2.4,2.5,0.2,-9.0,127.5,-0.6,nt,
O=C(Nc1ccnn1C1CCN(Cc2cc(Cl)ccc2O)CC1)c1cccnc1,-2.9,1.9,-0.5,-0.5,103.0,-6.0,nt,
C=CCN1C(=O)c2n[nH]c(COC)c2C1c1ccc(C)cc1 (centres undefined),-0.6,nt,-0.4,1.4,nt,-0.8,nt,
CC(=O)Oc1ccc(OC(C)=O)c2c1CC(C)=C(C)C2,-3.8,1.8,0.4,-2.0,118.3,0.6,nt,
Cc1[nH]n(-c2ncc(-c3ccc(Cl)cc3)s2)c(=O)c1C(c1ccc(Cl)cc1)C(C#N)C#N (centres undefined),nt,97.9*,nt,nt,99.9,nt,1.1,
Nc1nnc(CC(=O)N/N=C/c2ccccc2OCc2ccc(F)cc2)s1,-2.4,4.0,0.4,-5.0,114.0,-3.5,nt,
CCc1ccc(S(=O)(=O)NCCc2csc(-c3ccccc3)n2)s1,-3.1,69.1*,-0.1,8.9,119.3,1.2,80.8*,
O=C(COC(=O)c1cc(S(=O)(=O)N2CCOCC2)ccc1O)Nc1ccc2c(c1)OCO2,7.9,0.0,0.5,-11.0,99.4,-2.8,nt,
C[C@H]1COc2cccc(NCCO)c2S(=O)(=O)N1,1.6,nt,-0.1,-0.7,nt,0.0,nt,
CCN(CC)c1c(C)nc2ccc(C(=O)Nc3cc(-c4ccccc4)ccc3OC)cn12,6.1,-1.6,-2.2,9.4,nt,1.0,nt,
COc1ccc(Nc2nc(-c3cccc([N+](=O)[O-])c3)nc3ccccc23)cc1,20.0,53.2*,-0.3,0.6,102.4,-1.0,25.2*,
C=C(C)C(O)Cc1c(OC)ccc(C(=O)/C=C/c2ccc(O)cc2)c1O (centres undefined),12.9,1.7,0.0,-1.7,106.8,0.9,nt,
